Assay results published in PubChem BioAssay (NCI).
Several values for one entry are separate records, joined by “and”; a condition that tells them apart may be missing. Identical values can stand only once. This is part of a sample that, as a whole, favours compounds with a hit. Of some 79,000 tested, about 15% had one in any assay. Values without a mark were called inactive. Activity calls are given as the source filed them. No stated cut-off is given here; in the data, active means growth inhibition above about 70%; inactive means the rest.

Test: NCI Yeast Anticancer Drug Screen. Data for the rad50 strain (AID 155);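 further: 0% = growth of vehicle-only cultures of the same strain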
Conditions: S. cerevisiae rad50 strain growth inhibition, active compounds read high
Protocol: Growth inhibition of yeast strains with defined genetic alterations is measured as a screen for potential anti-cancer activity. Selected strains with alterations in DNA damage repair or cell cycle control were exposed to compounds and growth inhibition was measured relative to vehicle treated controls. The strain used in this assay is rad50

[1] = at 5.0 µM (retest, dose inferred, filed as 0.5)
[2] = at 50.0 µM (retest, dose inferred, filed as 5.0)

SMILES	growth inhibition (at 1.2 µM) [%]	growth inhibition (at 3.7 µM)	growth inhibition [1]	growth inhibition (at 11.0 µM)	growth inhibition (at 33.0 µM)	growth inhibition [2]	growth inhibition (at 50.0 µM)	growth inhibition (at 100.0 µM)
Cc1csc(=S)n1OC(=O)NC1CCCCC1	-2	98% (active)	94% (active)	99% (active)	98% (active)	98% (active)	92.5% (active)	98% (active)
C=C(Cl)COC(=O)Nc1cccc(Cl)c1	8	27%	0%	58%	80% (active)	79% (active)	82% (active)	97% (active)
c1ccc2[nH]c(-c3cscn3)nc2c1	-2	3%	-19%	-1%	4%	-2%	-4.2% and 39.9%	11%
Cc1ccc(CC2(OCCN(C)C)CCC(C(C)(C)C)CC2)cc1 (stereo not given)	-3	0%	13% and 12%	7%	64%	100% (active)	98.6% (active) and 98.5% (active)	98% (active)
CCOC1=C/C(=N\Nc2ccc([N+](=O)[O-])cc2)CCC1	3	10%	17%	22%	30%	51%	23.4%	10%
